The assay deals with Nuclear receptor ROR-gamma (Mus musculus) (UniProt P51450). In words: Secondary confirmation assay for inhibitors of ROR gamma transcriptional activity. The settings on record: Drosophila S2 Gal4-RORgamma UAS-luciferase reporter, 20 h. An excerpt:
NIH Molecular Libraries Probe Production Network [MLPCN] NIH Chemical Genomics Center [NCGC] MLPCN Grant: R03 DA026211-01 Assay Provider: Dan Littman, New York University Keywords: NIH Roadmap, MLPCN, MLI, MLSMR, qHTS, NCGC, qHTS, nuclear hormone receptor, retinoic acid-related orphan receptor, ROR gamma Assay Overview: The retinoic acid-related orphan receptor (ROR) gamma is a transcription factor that has a central role in the differentiation of Th17 cells, a subset of T helper cells that secrete the inflammatory cytokines IL-17, IL-17F, and IL-22. Th17 cells have been implicated in graft versus host disease, autoimmune disease and asthma. ROR gamma is induced in naive T helper cells in the presence of TGF-beta combined with IL-6, IL-21, or IL-23, and thereafter directs the expression of the Th17 lineage cytokines. To study the mechanism of action of ROR gamma, an insect cell-based assay was screened. […] Small molecule inhibitors of ROR gamma activity are detected by a decrease in luciferase reporter activity.
Assay Protocol Summary: For screening, 600 cells in 4 uL/well were dispensed into white solid 1536-well plates (Grenier) using a solenoid-based dispenser. […] After addition of 1.5 uL Photinus luciferase detection reagent, the plates were incubated 10 min at ambient temperature and then read by an ViewLux (Perkin Elmer) to detect luminescence. […]
(A reporter such as luciferase makes a cellular process visible.)

Structures are written as SMILES. Results filed as inconclusive are left out. The source made the active and inactive calls. The call rests on the fitted dose curve; in most records, active means well fitted inhibition curve with a large enough effect; inconclusive means small, poorly fitted or top-dose-only effect, or effect the other way; inactive means no such curve, though single readings can be large or run the other way.

Chain of Nuclear receptor ROR-gamma (Mus musculus) (P51450 whole entry, looked up, the tested form may be a part): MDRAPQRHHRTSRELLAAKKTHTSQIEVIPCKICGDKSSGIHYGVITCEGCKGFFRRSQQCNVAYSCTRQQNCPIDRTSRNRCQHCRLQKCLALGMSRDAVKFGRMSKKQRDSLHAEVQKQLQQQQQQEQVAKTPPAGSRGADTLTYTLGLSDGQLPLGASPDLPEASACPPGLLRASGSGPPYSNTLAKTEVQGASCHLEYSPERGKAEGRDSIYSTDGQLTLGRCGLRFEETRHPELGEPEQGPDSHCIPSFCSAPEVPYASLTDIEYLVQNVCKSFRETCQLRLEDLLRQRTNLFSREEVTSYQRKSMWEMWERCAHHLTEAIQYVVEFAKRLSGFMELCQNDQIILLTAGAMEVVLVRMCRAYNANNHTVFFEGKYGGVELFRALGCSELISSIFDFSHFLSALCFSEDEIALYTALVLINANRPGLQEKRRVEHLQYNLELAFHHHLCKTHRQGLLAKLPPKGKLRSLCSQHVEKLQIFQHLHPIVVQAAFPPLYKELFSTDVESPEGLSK

`CC1OC(O[C@@H]2C(O)CC(O[C@@H]3C(O)C[C@@H](OC4CC[C@@]5(C)C6CC[C@]7(C)C(C8=CC(=O)OC8)C(O)C[C@@]7(O)[C@H]6CC[C@@H]5C4)OC3C)OC2C)CC(O)C1O` (some centres not stated): the Potency is 4070 nM (active).

For the compound `CO[C@H]1[C@@H](O)CC(OC2[C@@H](O)CC(OC3[C@@H](O)C[C@H](OC4CC[C@@]5(C)C(CCC6C5CC(O)[C@]5(C)[C@H](C7=CC(=O)OC7)CCC65O)C4)O[C@@H]3C)O[C@@H]2C)O[C@@H]1C` (some centres not stated), the Potency is 1820 nM (active).

Source of the values: PubChem BioAssay AID489037 (National Center for Advancing Translational Sciences (NCATS), 2010).
